# Bioassay records (PubChem)
# Rows were chosen to be rich in hits. Some 19% of all compounds tested hit in one or more screens of this group.
# TDP1 cell noCPT: qHTS for Inhibitors of human tyrosyl-DNA phosphodiesterase 1 (TDP1): qHTS in cells in absence of CPT. DT40 Tdp1-/- hTDP1 cells, no CPT, ATP luminescence, 48 h. Potency, µM (highest dose often 46.2 µM), inactives show at the highest dose activity change, negative = growth inhibition, actives largely listed as inhibitors. 420,000 tested, 15% active. AID 686978, 2013; further: nearly all actives have a fitted effect of over 55% in size
#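 Stably hTDP1-transfected Tdp1-null chicken DT40 cells were treated with library compounds minus camptothecin and grown for at least 48 hr at 37 °C, after which cellular ATP was quantified by luminescence.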
# Gal4-VP16 FLuc: counter-screen for ROR gamma inhibitors: Gal4-VP16 reporter; Drosophila S2 Gal4-VP16 UAS-luciferase, luminescence, 20 h; Potency, µM (highest dose often 53.6 µM), inactives show at the top dose activity, negative = inhibition, usual class: inhibitors; 310,000 tested, 3.5% active;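 further: Gal4-VP16 expression switched on by copper sulfate through the metallothionein promoter; nearly all actives have a fitted effect of over 50% in size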
# RORg inh: inhibitors of mouse ROR gamma transcriptional activity; P51450; Drosophila S2 Gal4-RORgamma UAS-luciferase reporter, 20 h; Potency, µM (series often up to 53.6 µM), for the others: at the top dose activity change, negative = inhibition, most hits filed as inhibitors; 310,000 tested, 5.4% active; further: nearly all actives have a fitted effect of over 60% in size
#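 Luciferase reporter read in Schneider cells carrying Gal4-RORγ (mouse) and UAS-Photinus luciferase; cells given compound 1 h before 700 uM copper sulfate induction, then incubated 20 h at ambient temperature.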
# TDP1 block: TDP1 (human) enzyme inhibition | Q9NUW8 | recombinant TDP1, AlphaScreen DNA substrate cleavage | Potency, µM (top dose mostly 130 µM), for inactives: top-dose activity change, negative = inhibition, most hits filed as inhibitors | 350,000 tested, 0.28% active | AID 485290; further: nearly all actives have a fitted effect of over 40% in size
# Target sequence (Q9NUW8 whole entry, looked up): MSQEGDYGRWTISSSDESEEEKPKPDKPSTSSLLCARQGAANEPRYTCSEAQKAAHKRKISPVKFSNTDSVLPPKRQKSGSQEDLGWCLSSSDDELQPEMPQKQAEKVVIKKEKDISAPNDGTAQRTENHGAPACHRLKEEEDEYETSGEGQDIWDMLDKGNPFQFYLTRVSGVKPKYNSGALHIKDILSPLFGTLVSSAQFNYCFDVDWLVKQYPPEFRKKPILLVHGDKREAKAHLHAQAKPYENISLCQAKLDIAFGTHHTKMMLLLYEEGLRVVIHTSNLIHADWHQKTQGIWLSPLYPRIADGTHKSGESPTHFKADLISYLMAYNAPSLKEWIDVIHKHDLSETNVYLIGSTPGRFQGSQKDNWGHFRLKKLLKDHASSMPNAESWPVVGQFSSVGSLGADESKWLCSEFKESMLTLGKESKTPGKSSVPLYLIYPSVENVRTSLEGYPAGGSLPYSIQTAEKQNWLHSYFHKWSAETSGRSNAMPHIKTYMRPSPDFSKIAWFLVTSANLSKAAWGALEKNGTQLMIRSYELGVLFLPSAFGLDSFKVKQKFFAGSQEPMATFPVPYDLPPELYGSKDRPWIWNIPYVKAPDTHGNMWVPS
#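 Compounds were preincubated with Tdp1 (1 nM final) for 15 min at room temperature before substrate (15 nM final) started a 5 min reaction; beads (10 ug/ml final) were then added for 10 min before AlphaScreen detection.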
# DT40 TDP1 CPT: growth inhibition of DT40 Tdp1-/-;hTDP1 cells with camptothecin (screen for TDP1 inhibitors); chicken DT40 Tdp1-/-;hTDP1 cells + 20 nM CPT, ATP luminescence, 48 h; Potency, µM (titrated, usually from 46.2 µM), without a hit: at the top dose activity change, negative = growth inhibition, usual class: inhibitors; 420,000 tested, 12% active; further: nearly all actives have a fitted effect of over 55% in size
#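 Cell growth measured by CellTiter-Glo luminescence after a minimum 48 h, 37 C compound exposure with 20 nM CPT in Tdp1-knockout DT40 cells stably expressing hTDP1, seeded 400/well; qHTS titration format.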
# * marks the source's active call; other numbers are inactive results; ? = inconclusive; / = no result given; [ ] = dose if it differs, or a comment. The call rests on the fitted dose curve; in most records, active means well fitted curve in the direction sought with a large enough effect; inconclusive means small, poorly fitted or top-dose-only effect, or another doubt; inactive means no such curve, though single readings can be large; an effect the other way counts as inactive or inconclusive. On the % scale 0 is the no-effect control and ±100 the full control effect; potency means the concentration at half of the fitted maximal effect.
SMILES,TDP1 cell noCPT,Gal4-VP16 FLuc,RORg inh,TDP1 block,DT40 TDP1 CPT
O=C(COC(=O)Cc1n[nH]c(=O)c2ccccc12)NNC(=O)c1ccc(Cl)cc1,23.1µM*,/,/,0.9%,20.6µM*
Cc1ccc2c(c1)c(=O)c1ccccc1n2CCCC(=O)Nc1ccc(C)c(F)c1,?,/,/,-12.8%[12.3 µM],?
Cc1cccn2c(=O)c(C(=O)NCCc3ccccc3)c(O)nc12,?,/,/,2.9%,16.4µM*
N/C(=N\OC(=O)CCN1C(=O)c2ccccc2C1=O)c1ccccn1,0.3%,?,25.6%,2.4%,-16.4%
CCn1c(SCc2ccccc2)nnc1-c1cccs1,6.51µM*,1.4%,?,0.0%,18.4µM*
Cc1ccc(-c2cc(C(F)F)n3ncc(C(=O)Nc4cn(C)nc4C)c3n2)cc1,?,1.9%,5.2%,6.0%,-18.6%
O=C(Cn1c(=O)oc2cc(Cl)ccc21)Nc1cccc(C(F)(F)F)c1,18.4µM*,/,/,2.8%,18.4µM*
CCOc1ccc(Cl)cc1-c1cc(C(=O)Nc2ccc(Br)cc2)[nH]n1,18.4µM*,/,/,/,23.1µM*
CCOC(=O)N1CCN(C(=O)c2ccc(Cl)c(S(=O)(=O)Nc3ccccc3)c2)CC1,-28.6%,1.8%,19.4%,2.3%,-19.1%
C#Cc1ccc([C@H]2C=C(C(=O)NCc3ccccc3)O[C@@H](OCC)[C@@H]2CCCO)cc1,?,-2.9%,15.9%,6.4%,?
CCCS(=O)(=O)N1CCCC(C(=O)c2cccc(Cl)c2)C1 (stereo not given),-22.9%,-22.0%,16.3%,3.6%,3.2%
CCN(CC)S(=O)(=O)c1ccc(O)c(NC(=O)CN2CCc3ccccc3C2)c1,?,-3.5%,25.3%,0.0%,1.3%
COc1cc(-c2nc(C(=O)NC3CCN(Cc4ccccc4)CC3)cc3c2[nH]c2ccccc23)cc(OC)c1OC,13µM*,?,-42.6%,/,11.6µM*
COc1ccc(/C=C/C(=O)NC(=S)NNC(=O)c2cnccn2)cc1,5.17µM*,6.3%,-13.0%,10.3%,2.91µM*
CC(C)c1nnc(NC(=O)c2cc3ccccc3o2)s1,-15.9%,?,?,/,14.0%
OC(COCc1ccc2c(c1)OCO2)CN1CCC(Cc2ccccc2)CC1 (stereo not given),?,1.2%,0.3%,2.7%,?
CCNc1nc(N2CCCN(C)CC2)nc2cc(OC)c(OC)cc12,11.2µM*,/,/,/,11.2µM*
O=C(COc1ccccc1/C=C1\SC(=O)NC1=O)Nc1ccccc1,-15.2%,-4.9%,17.9%,2.3%,?
CC(=O)Nc1nonc1-c1nnc(SCC(=O)Nc2cccc(C)c2C)n1-c1ccccc1,25.9µM*,/,/,5.7%,23.1µM*
CC1CC(C)CN(C(=O)c2ccc(CSc3nc4ccncc4[nH]3)cc2)C1 (stereo not given),11.6µM*,-6.3%,?,-1.3%,?
COc1ccccc1NC(=O)c1ccc2c(Cl)c3c(nc2c1)CCCC3,-2.0%,/,/,2.3%,0.3%
O=c1cc(CN2CCN(c3ccccc3)CC2)c2c(ccc3ccccc32)o1,?,-12.9%,?,3.0%,?
CCCOC(=O)c1[nH]c2c(c1C)C(=O)CC(c1ccc(OC)c(OC)c1)C2 (stereo not given),-20.3%,-3.9%,4.3%,0.0%,?
COc1cc(S(=O)(=O)Nc2cccc(C)c2)ccc1NC(=O)c1ccncc1,13µM*,-18.9%,15.5%,8.1%,?
O=C(CSc1c2c(nc3ccc(Cl)cc13)CCCC2)N1CCN(C(=O)c2ccco2)CC1,20.6µM*,/,/,/,14.6µM*
CCCNC(=O)C(Cc1ccc(Cl)cc1)NC(=O)c1ccc(-c2ccccc2)cc1 (stereo not given),6.51µM*,/,/,0.3%,8.2µM*
O=C(NCc1ccc2c(c1)OCO2)C1CCN(Cc2cnn(-c3ccccc3)c2-n2cccc2)CC1,-25.8%,-13.8%,14.6%,-1.0%,-23.1%
